This is an account of results in PubChem BioAssay AID1006 (Sanford-Burnham Center for Chemical Genomics, 2008).

Among all 200,000 compounds or so, about 3,000 (1.5%) were called active. What follows is part of a selection rich in actives, with near analogues and random picks from the rest. A number with no mark means an inactive call.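 Rule for the calls: active = inhibition above about 50% when tested at 10 µM (limit read from the data); inactive = the rest.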

Luciferin 4-monooxygenase (Photinus pyralis), sequence (P08659 whole entry, looked up): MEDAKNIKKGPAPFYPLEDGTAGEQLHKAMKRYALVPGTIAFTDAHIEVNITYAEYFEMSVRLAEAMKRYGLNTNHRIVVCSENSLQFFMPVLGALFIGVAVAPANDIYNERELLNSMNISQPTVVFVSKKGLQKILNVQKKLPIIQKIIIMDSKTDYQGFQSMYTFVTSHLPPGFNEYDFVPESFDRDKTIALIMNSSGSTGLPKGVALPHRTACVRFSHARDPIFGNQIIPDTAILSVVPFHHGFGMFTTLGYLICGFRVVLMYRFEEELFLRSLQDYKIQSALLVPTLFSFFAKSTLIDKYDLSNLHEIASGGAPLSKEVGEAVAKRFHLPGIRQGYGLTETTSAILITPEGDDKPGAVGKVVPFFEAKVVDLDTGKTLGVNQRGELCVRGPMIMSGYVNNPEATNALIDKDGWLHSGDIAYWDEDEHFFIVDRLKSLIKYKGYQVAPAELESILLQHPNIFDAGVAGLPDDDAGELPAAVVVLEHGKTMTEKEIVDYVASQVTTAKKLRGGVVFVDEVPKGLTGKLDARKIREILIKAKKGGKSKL

The assay addresses Luciferin 4-monooxygenase (Photinus pyralis) (UniProt P08659). In words: inhibition of purified FLuc reporter enzyme – biochemical, luminescence, ATPLite, artefact control for luciferase-based inhibitor screens, primary screen (AID 1006). The conditions noted are these: ATPLite firefly luciferase biochemical luminescence, 10 min; at 10 µM; hits give high values. (In ATP-based viability assays light output follows the ATP content of the culture.)
As usually defined, the inhibition is the drop in the measured response relative to a control, in per cent. Take `O=C(Oc1ccccc1Cl)c1ccc(N2CCOCC2)c([N+](=O)[O-])c1`: the inhibition was -14.3%.

Regarding `O=C(Cc1ccc(F)cc1)N1CCN=C1SCc1cccc([N+](=O)[O-])c1`, the inhibition is -8.2%.

Consider `Cc1cc(=O)oc(C)c1C(=O)N1CCCCC1`, for which the inhibition was -6.7%.

Take `Cc1ccc2nc(-c3cccc(Br)c3)cc(C(=O)Nn3cnnc3)c2c1`: the inhibition is 78.1% (active).

On to `CCCc1nnc(NC(=O)c2cc(OC)cc(OC)c2)s1`, for which the inhibition is -1.1%.

Regarding `CCCCCC(=O)Nc1ccc2oc(-c3ccncc3)nc2c1`, the inhibition was -5.7%.

For `Cc1ccccc1-n1c(C)cc(/C=C2\NC(=O)NC2=O)c1C`, the inhibition was 83.9% (active).

As for `Fc1ccccc1Cc1ccc(Cl)nn1`, the inhibition was -5.5%.

Regarding `N/C(=N\OC(=O)N1c2ccccc2Sc2ccccc21)c1ccc(Br)cc1`, the inhibition is -3.4%.

As for `O=C(OCc1ccc([N+](=O)[O-])cc1)c1ccccn1`, the inhibition was -6%.

For `NC(=O)Nc1ccccc1C(=O)NCCc1ccccc1`, the inhibition was 2%.

`Cc1ccc2nc(-c3ccncc3)cc(C(=O)Nc3ccc(OC(F)F)cc3)c2c1`: the inhibition was -8%.

For the molecule `O=c1oc2ccccc2cc1-c1csc(Nc2ccc(O)cc2)n1`, the inhibition is 17.8%.

Take `CC(Oc1ccc(Br)cc1Br)C(=O)NC1CCCC1` (stereo not given): the inhibition is -6.3%.

In the case of `Cc1ccc(S(=O)(=O)N2CCC(C(=O)NCC3CCCO3)CC2)cc1` (stereo not given), the inhibition is -6.3%.

With `CC(C)(C)C1CCC(C(=O)Nc2cccnc2)CC1` (stereo not given), the inhibition was -3.4%.

Regarding `COC(=O)c1ccc(-c2noc(CN(Cc3ccccn3)CC3CCCO3)n2)cc1` (stereo not given), the inhibition is 4.4%.

For the molecule `CC(=O)c1ccc(N2CCN(S(=O)(=O)c3c(C)[nH]c(=O)[nH]c3=O)CC2)cc1`, the inhibition was -3%.

With `Cc1ccc(CCCOC(=O)C[N+]2(C)CCCCC2)cc1`, the inhibition was -3.7%.

As for `COc1ccc(C(=O)/C=C/Nc2ccccn2)cc1`, the inhibition was 92.4% (active).

For `CCO[C@H]1OC(C(=O)Nc2ccccc2)=C[C@@H](C2CC2)[C@@H]1CCCO`, the inhibition was -0.3%.

In the case of `Cc1ccc2c(c1)C(c1ccccc1)N(C(=O)c1ccc(S(=O)(=O)N3CCOCC3)cc1)CC(=O)N2` (stereo not given), the inhibition is -5.3%.

In the case of `COc1ccc(NC(C(=O)Nc2cccc(C(C)=O)c2)c2ccccc2)cc1` (stereo not given), the inhibition was 1.7%.

`O=C(O)Cc1sc(-c2ccc(C(=O)O)cc2)nc1-c1ccccc1`: the inhibition is -4.9%.

As to `O=C1OC(/C=C/c2ccccc2)=NC/1=C/c1ccco1`, the inhibition was 53.5% (active).

Turning to `Cn1c(=NC(=O)CSCC(=O)N2CCOCC2)sc2ccccc21`, the inhibition is -1.3%.

As to `O=C1NC(c2ccccc2)CCC1(Cl)Cl` (stereo not given), the inhibition is -1.3%.

For `Cc1cc(C)n2nc(C(=O)N(C)C(c3ccccc3)c3ccccc3)nc2n1`, the inhibition is -7%.

Take `N/C(=N\OC(=O)CCc1ccccc1)c1cccnc1`: the inhibition was 14.6%.

Take `COc1ccc(/C=C/C(=O)Nc2ccc(C34CC5CC(CC(O)(C5)C3)C4)cc2)cc1OC`: the inhibition is 57.2% (active).

On to `Cc1cc(C2=NNC(=Nc3ccc(S(=O)(=O)N4CCOCC4)cc3)SC2)c(C)n1CC1CCCO1` (stereo not given), for which the inhibition was -3%.

On to `COc1ccc(C(=O)Nc2ccc3c(c2)OCO3)cc1OC`, for which the inhibition was 28.8%.

Regarding `Cc1ccnc2nc(C(=O)OCC(=O)N(CC(C)C)CC(C)C)nn12`, the inhibition was -5.4%.

`COCCn1c(C)cc(C2=NNC(=Nc3ccc(F)cc3)SC2)c1C`: the inhibition was 17.9%.

Regarding `O=C(NCCc1ccc(F)cc1)c1n[nH]c2ccccc12`, the inhibition was 14.4%.

Regarding `Cc1ccc2nc(-c3ccc(SCC(=O)Nc4cc(C)on4)nc3)[nH]c2c1`, the inhibition is 73.4% (active).

With `COc1ccc(C(=O)NCc2cn3ccccc3n2)cc1`, the inhibition is -1.1%.

As to `COc1ccc(C(=O)OCC(=O)NC(=O)CCSc2ccccc2)cc1`, the inhibition is -0.8%.

For the molecule `O=c1c2ccccc2nc(N/N=C/c2ccccc2)n1O`, the inhibition was 90.5% (active).

For `N#Cc1ccc(N2Cc3ccccc3/C2=N/C(=O)Nc2ccc(Cl)cc2)cc1`, the inhibition is -4.6%.

On to `CCC(C)(C)c1ccc(OCC(=O)N(C)C)c(C(C)(C)CC)c1`, for which the inhibition is -6.6%.

On to `COc1cccc(C(=O)NCCSc2ccc(Br)cc2)c1`, for which the inhibition is 2.1%.

As to `CC(C)C(=O)Nc1cccc(C(=O)Nc2ccc3c(c2)OCO3)c1`, the inhibition is 33%.

Take `N#CC1(C#N)C(C(=O)C23CC4CC(CC(C4)C2)C3)C12CCOCC2` (stereo not given): the inhibition is -9.2%.

Consider `Cc1cc(C(=O)N/N=C/c2ccc(N3CCOCC3)cc2)c(C)o1`, for which the inhibition is 50.7% (active).

As for `Cc1ccc(S(=O)(=O)N(CC(=O)Nc2cccc([N+](=O)[O-])c2)Cc2ccc(Cl)cc2)cc1`, the inhibition is -6.1%.

Take `O=C(/C=C\NCC(=O)c1ccccc1)c1ccccc1`: the inhibition was 14.5%.

Regarding `O=C(Cc1ccc(Cl)cc1)NCc1nc(-c2ccccc2)no1`, the inhibition is -3.2%.

Consider `CSc1nc2ccc(NC(=O)c3c(F)cccc3F)cc2s1`, for which the inhibition is 12.4%.

Turning to `COc1ccc(-n2nnnc2-c2nc3ccccc3s2)cc1`, the inhibition is 73.2% (active).

For the molecule `c1csc(-c2nc(-c3ccncc3)no2)c1`, the inhibition is 17.7%.

As to `Cc1noc(C)c1S(=O)(=O)N(C)Cc1ccccc1`, the inhibition was -6.5%.

Consider `CCOC(=O)CCCNC(=O)COC(=O)/C=C/c1ccc2c(c1)OCO2`, for which the inhibition was -1.4%.

Take `O=C1CC(c2c(F)cccc2Cl)C(n2cncn2)C(O)=C1C1NCCc2ccccc21` (stereo not given): the inhibition is -4.6%.

For `O=C(NNc1ncnc2c1cnn2-c1ccccc1)c1ccco1`, the inhibition is 6%.

As to `O=C(N/N=C/C=C/c1ccco1)c1cccs1`, the inhibition was 12.4%.

For `O=C(Oc1ccc([N+](=O)[O-])cc1)c1ccc2ccccc2n1`, the inhibition was 41.6%.

As for `CCOc1ncccc1C(=O)OCc1cn2cc(Cl)ccc2n1`, the inhibition was -4.4%.

With `Cc1ccc(N(CC(=O)Nc2cccc(N(C)S(C)(=O)=O)c2)S(C)(=O)=O)cc1`, the inhibition was 1.1%.

Take `CC(=O)Oc1ccc(C(=O)Nc2nccs2)cc1`: the inhibition is 54.1% (active).

For the molecule `COc1ccc(-n2cc(CNC3CCOCC3)c(-c3cccc(F)c3)n2)cc1`, the inhibition is -2.3%.

Take `Cc1ccc(-c2csc(SCC(=O)Nc3cc(C)on3)n2)cc1`: the inhibition is -4.8%.

On to `O=C(CCC(=O)N1CCCC1)Nc1ccc([N+](=O)[O-])cc1`, for which the inhibition is -1.6%.

In the case of `CCNS(=O)(=O)c1ccc(NC(=O)c2cncc(Br)c2)cc1`, the inhibition was -4.2%.

For `Cc1cccc(C2=N/C(=C/c3cccs3)C(=O)O2)c1`, the inhibition is 88.5% (active).
